PubChem BioAssay (NCATS)

Assay: qHTS profiling of the MIPE4 collection as inhibitors of Plasmodium falciparum (HB3) proliferation (AID 743347);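 also: plate controls were DMSO vehicle wells for no effect and artemisinin wells for full effect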
Conditions: P. falciparum HB3 in erythrocytes, SYBR Green DNA, 72 h; at 28.5 µM (top of the series) unless noted
Procedure, shortened: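 Erythrocytes infected with P. falciparum (0.3% parasitemia, 2.5% hematocrit) incubated with compounds 72 h at 37 C, 5% CO2. Lysis with saponin/Triton buffer containing SYBR Green I, overnight at room temperature in the dark; DNA fluorescence (485/535 nm) normalised to 0.29 uM artemisinin and DMSO.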
In the case of `CC(=O)ON=C1C(c2c(O)[nH]c3cc(Br)ccc23)=Nc2ccccc21`, the growth, % of control is reported as 2.46%.
`CCn1c(=O)c2c(nc(C=Cc3ccc(OC)c(OC)c3)n2C)n(CC)c1=O` gave a growth, % of control of 47.9%.
Work on `CC(=CC(=O)Nc1ccccc1C(=O)O)c1ccc2ccccc2c1` yielded a growth, % of control of 674%.
Molecule `C#Cc1cccc(Nc2ncnc3cc(OCCOC)c(OCCO)cc23)c1` has a growth, % of control of 4.56%.
`O=C(C=CC=Cc1ccc2c(c1)OCO2)N1CCCCC1` showed a growth, % of control of 95%.
With `CCCCCCCCc1ccc(CCC(N)(CO)CO)cc1` the growth, % of control was 4.09%.
With `O=C(Nc1nnc(-c2ccco2)o1)c1cc(-c2ccccc2)nc2ccccc12` the growth, % of control was 18.7%.
With `C[C@H](O)[C@@H]1C(=O)N2C(C(=O)O)=C(S[C@@H]3CN[C@H](CNS(N)(=O)=O)C3)[C@@H](C)[C@@H]12` the growth, % of control was 87.8%.
With `C=CC(=O)Nc1cccc(Nc2nc(NC3CCC(N(C)C)CC3)nc3c2ncn3C(C)C)c1` (centres undefined) the growth, % of control was 4.69%.
With `OC[C@H]1OC(O)C[C@@H](O)[C@H]1O` (some centres undefined) the growth, % of control was 86.6%.
`CN(C)CCN1C(=O)c2cccc3cc(N)cc(c23)C1=O` showed a growth, % of control of 9.26%.
`CCOC(=O)N1CCN([N+]([O-])=NOc2ccc([N+](=O)[O-])cc2[N+](=O)[O-])CC1` gave a growth, % of control of 60.8%.
With `CCC(C(=O)O)C1CCC(C)C(C(C)C(O)C(C)C(=O)C(CC)C2OC3(C=CC(O)[C@@]4(CC[C@](C)(C5CC[C@@](O)(CC)C(C)O5)O4)O3)C(C)CC2C)O1` (some centres undefined) the growth, % of control was 16.9%.
Molecule `C=C1C(=O)O[C@H]2[C@@H]1CCC(C)=CCC[C@@]1(C)O[C@@H]21` has a growth, % of control of 31.2%.
With `CC(Oc1ccc(O)cc1)(P(=O)(O)O)P(=O)(O)O` the growth, % of control was 98.7%.
For `C=C1CCC2[C@](C)(CO)C(O)CC[C@]2(C)C1CC=C1C(=O)OCC1O` (some centres undefined), the growth, % of control was 46.9% [at 57.5 µM].
`CN(C)CC(=O)N1CCC(c2ccc(NC(=O)c3ncc(C#N)[nH]3)c(C3=CCCCC3)c2)CC1` gave a growth, % of control of 9.47%.
Molecule `C[C@H](NCc1ccc2c(c1)nc(NC(=O)c1ccc(-c3cn[nH]c3)s1)n2CCc1ccccc1)C(C)(C)C` has a growth, % of control of 10.1%.
For `CC[C@H]1OC(=O)[C@H](C)[C@@H](O[C@H]2C[C@@](C)(OC)[C@@H](O)[C@H](C)O2)[C@H](C)[C@@H](O[C@@H]2O[C@H](C)C[C@H](N(C)C)[C@@H]2O)[C@](C)(OC)C[C@@H](C)C(=O)[C@H](C)[C@@H](O)[C@]1(C)O`, the growth, % of control was 51.5%.

Assay: High-throughput drug toxicity screening in the BPDCN cell line Gen2.2 (AID 1224824);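 also: cells exposed to compounds for 48 h before reading; 100% = DMSO and 0% = bortezomib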
Conditions: Gen2.2 BPDCN cells; at 45.8 µM (top of the series) unless noted
Procedure, shortened: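 Readout is ATP luminescence from Gen2.2 cells after two days of drug exposure in serum-containing medium at 37 °C. Values express percent activity, with vehicle defining full signal and 9.2 uM bortezomib defining zero.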
`COc1ccc2cc([S+]([O-])Cc3ncc(C)c(OC)c3C)nc2c1` showed a cell viability, % of control (lower = more cytotoxic) of 70.5%.
In the case of `CN(N=O)C(=O)N[C@H]1C(O)OC(CO)[C@@H](O)[C@H]1O` (some centres undefined), the cell viability, % of control (lower = more cytotoxic) is reported as 97.4%.
In the case of `c1coc(CNc2ncnc3nc[nH]c23)c1`, the cell viability, % of control (lower = more cytotoxic) is reported as 90.9%.
For `Oc1ccc(-c2ccc(-c3cc(Nc4cccc(CNC5CC5)c4)n[nH]3)cc2)c(O)c1`, the cell viability, % of control (lower = more cytotoxic) was 2.13%.
With `C[C@H]1COc2c(N3CCN(C)CC3)c(F)cc3c(=O)c(C(=O)O)cn1c23` the cell viability, % of control (lower = more cytotoxic) was 160%.
Work on `NC(=NCCCCCCN=C(N)N=C(N)Nc1ccc(Cl)cc1)N=C(N)Nc1ccc(Cl)cc1` yielded a cell viability, % of control (lower = more cytotoxic) of 6.22%.
Molecule `C[C@@H](Cc1cc2c(c(C(N)=O)c1)N(CCCO)CC2)NCCOc1ccccc1OCC(F)(F)F` has a cell viability, % of control (lower = more cytotoxic) of 183%.
In the case of `O=C(Nc1cc2cc[nH]c2cn1)c1ccccc1`, the cell viability, % of control (lower = more cytotoxic) is reported as 13.5%.
With `Cc1ccc(O)c(C(CCN(C(C)C)C(C)C)c2ccccc2)c1` (centres undefined) the cell viability, % of control (lower = more cytotoxic) was 239%.
Work on `C[C@@H](Oc1ccc2[nH]nc(C=Cc3cnn(CCO)c3)c2c1)c1c(Cl)cncc1Cl` yielded a cell viability, % of control (lower = more cytotoxic) of 8.4%.
